From PubChem
A selection: hits, their analogues and other compounds. The true share with any hit is near 17%.
TDP1 cell CPT = qHTS for Inhibitors of human tyrosyl-DNA phosphodiesterase 1 (TDP1): qHTS in cells in presence of CPT | chicken DT40 Tdp1-/-;hTDP1 cells + 20 nM CPT, ATP luminescence, 48 h | Potency, µM (highest dose often 46.2 µM), inactives show top-dose activity change, negative = growth inhibition, most hits filed as inhibitors | 12% of 420,000 active | AID 686979, 2013; note: % is set by controls: 0 for no effect and ±100 for the full control effect; nearly all actives have a fitted effect of over 55% in size
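Cell growth measured by CellTiter-Glo luminescence after a minimum 48 h, 37 C compound exposure with 20 nM CPT in Tdp1-knockout DT40 cells stably expressing hTDP1, seeded 400/well; qHTS titration format.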
TDP1 cell noCPT = qHTS for Inhibitors of human tyrosyl-DNA phosphodiesterase 1 (TDP1): qHTS in cells in absence of CPT; DT40 Tdp1-/- hTDP1 cells, no CPT, ATP luminescence, 48 h; Potency, µM (top dose mostly 46.2 µM), inactives show at the top dose activity change, negative = growth inhibition, most hits filed as inhibitors; 15% of 420,000 active; AID 686978, 2013; note: % is set by controls: 0 for no effect and ±100 for the full control effect; nearly all actives have a fitted effect of over 55% in size
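Growth of hTDP1-complemented DT40 Tdp1-knockout cells is measured by ATP luminescence after at least 48 hr compound exposure at 37 °C, with DMSO substituting for the 20 nM CPT used in the parallel screen.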
TDP1 block = qHTS Assay for Inhibitors of Tyrosyl-DNA Phosphodiesterase (TDP1) | Tyrosyl-DNA phosphodiesterase 1 (Homo sapiens), Q9NUW8 | recombinant TDP1, AlphaScreen DNA substrate cleavage | Potency, µM (doses to about 130 µM), for inactives: top-dose activity change, negative = inhibition, actives largely listed as inhibitors | 0.28% of 350,000 active | AID 485290, 2010; note: % is set by controls: 0 for no effect and ±100 for the full control effect; nearly all actives have a fitted effect of over 40% in size
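AlphaScreen read-out: signal falls as enzyme removes the 3' tyrosine-FITC from a 5'-biotinylated DNA oligo (15 nM, 5 min, RT). Enzyme was E. coli-made recombinant Tdp1 at 1 nM, exposed to compound for 15 min beforehand; beads 10 ug/ml, 10 min.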
ClpP mod = qHTS Assay for Activators of ClpP | purified B. subtilis ClpP, FRET peptide cleavage, 20 min | ATP-dependent Clp protease proteolytic subunit (Bacillus subtilis (strain 168)), P80244 | 1.9% of 340,000 active | Potency, µM (series often up to 57.5 µM), without a hit: top-dose activity change, negative = active; active = well fitted falling curve with a large enough effect; inconclusive = small, poorly fitted or top-dose-only effect; inactive = no such curve, though single readings can be large or run the other way; note: the source files actives as falling curves though it sought activators and does not explain the sign; nearly all actives have a fitted effect of over 65% in size
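FRET quenching reversal measured ClpP activation: 10 microg/mL B. subtilis ClpP at pH 8 with the FRET-FV decapeptide, read at 430 nm after 320 nm excitation. The 20-min minus 0-min signal was scaled between DMSO/no-enzyme wells and ADEP (5.8 microM final).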
The depositor's hits bear a star; [ ] = remark or other dose. Unless noted, calls come from the whole dose curve; as a rule, active = well fitted curve in the direction sought with a large enough effect; inconclusive = small, poorly fitted or top-dose-only effect, or another doubt; inactive = no such curve, though single readings can be large; an effect the other way counts as inactive or inconclusive. Potency is the fitted concentration of half-maximal effect.

`Cc1ccc2c(=O)cc(C(=O)N(Cc3ccc(C(C)(C)C)cc3)C3CCS(=O)(=O)C3)oc2c1` (configuration not stated) gave TDP1 cell CPT inconclusive, TDP1 cell noCPT inconclusive, TDP1 block 7% and ClpP mod 2%.
O=C(CN1CCN(S(=O)(=O)c2ccccc2)CC1)Nc1ccc([N+](=O)[O-])cc1 was read as TDP1 cell CPT 18µM*, TDP1 cell noCPT 12µM*, TDP1 block 11% and ClpP mod 1%.
For COC(=O)c1cc(S(=O)(=O)NCCc2ccc(C)cc2)c[nH]1 the results were TDP1 cell CPT inconclusive, TDP1 cell noCPT inconclusive and ClpP mod -8%.
Cc1ccc(C(=O)NCC(=O)OCC(=O)/C=C2\N(C)c3ccccc3C2(C)C)cc1C was read as TDP1 cell CPT 16µM*, TDP1 cell noCPT inconclusive, TDP1 block 4% and ClpP mod -22%.
Screening Cc1ccc(NNC(=S)Nc2ccc(C(C)C)cc2)c(C)c1 returned TDP1 cell CPT inconclusive, TDP1 cell noCPT 16µM*, TDP1 block 9% and ClpP mod -2%.
O=C(CCSC1=NCCCN1)c1ccc(F)cc1 was read as TDP1 cell CPT 1.8µM*, TDP1 cell noCPT 2.9µM* and ClpP mod -14%.
For CCOC(=O)Cc1nnc(Nc2ccc(C(=O)NC)cc2)c2ccccc12 the results were TDP1 cell CPT inconclusive and TDP1 cell noCPT -22%.
COc1ccc(-c2nc3ccccc3[nH]2)cc1 was read as TDP1 cell CPT 10µM*, TDP1 cell noCPT 13µM*, TDP1 block 3% and ClpP mod 25µM*.
For Cn1c(-c2ccccc2)cc2ccccc21 the results were TDP1 cell CPT -23%, TDP1 cell noCPT -23% and ClpP mod 2%.
For CC(=O)Oc1ccc(N2C(=O)C3C(C2=O)C(C(=O)c2ccc(Cl)cc2)N2CCCC32)cc1 (configuration not stated) the results were TDP1 cell CPT inconclusive, TDP1 cell noCPT 18µM* and TDP1 block 1%.
For OC(c1ccc(Cl)cc1)c1ncc(-c2ccccc2F)[nH]1 (configuration not stated) the results were TDP1 cell CPT -26%, TDP1 cell noCPT inconclusive and ClpP mod 0%.
For COc1ccc(C(=O)N/N=C(\C)CC(=O)Nc2ccc3ccccc3c2)c(OC)c1 the results were TDP1 cell CPT -20%, TDP1 cell noCPT -17%, TDP1 block 0% and ClpP mod -3%.
For Cc1ccc(S(=O)(=O)NCC2NCCc3ccccc32)cc1 (configuration not stated) the results were TDP1 cell CPT -9%, TDP1 cell noCPT 23µM* and TDP1 block 6%.
Screening COc1ccccc1NC(=O)CSC1CC(=O)N(c2ccc3c(c2)OCO3)C1=O (configuration not stated) returned TDP1 cell CPT 4.6µM*, TDP1 cell noCPT 6.5µM*, TDP1 block -2% and ClpP mod -1%.
COc1ccc(CCNCc2cc(C)n(-c3ccc(OC)cc3)c2C)cc1 was read as TDP1 cell CPT 16µM*, TDP1 cell noCPT inconclusive and ClpP mod 0%.
`CCn1cc(/C=C(\NC(=O)c2ccccc2)C(=O)NCCN2CCOCC2)c2ccccc21` gave TDP1 cell CPT inconclusive, TDP1 cell noCPT inconclusive and ClpP mod -1%.
For O=C(NC1C/C(=N/O)c2cc3c(cc21)OCO3)C(F)(F)F (configuration not stated) the results were TDP1 cell CPT 0%, TDP1 cell noCPT 4%, TDP1 block 0% and ClpP mod -8%.
Screening O=C(OCCCN=C1NS(=O)(=O)c2ccccc21)c1ccc([N+](=O)[O-])cc1 returned TDP1 cell CPT -5%, TDP1 cell noCPT -28% and TDP1 block 4%.
CN1CCC(C(=O)N2CCCC(C(=O)c3ccc4c5c(cccc35)CC4)C2)CC1 (configuration not stated) was read as TDP1 cell CPT inconclusive, TDP1 cell noCPT 18µM* and ClpP mod 4%.
